The supplement of paper PMC4466140

Biological target: AgAbp1
Test: SPOT peptide array binding signal intensity (averaged, normalized) (arbitrary units (background-subtracted, floor 0; scale differs between SH3 domains)); higher = stronger binding of the SH3 domain to the peptide
Outline: (§1)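 Binding signal refers to normalized, background-subtracted spot intensity averaged over replicates, expressed in arbitrary units that differ between domains. GST-fused SH3 domains from four yeast species were incubated at 10 μg/ml overnight at 4°C on cellulose membranes of synthetic 15-mer peptides with cysteines replaced by serines. Bound protein was detected with anti-GST antibody, an HRP anti-mouse secondary and luminol, and quantified with Genespotter.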

Binder	SPOT peptide array binding signal intensity
TIRRRAPLSLLESHT	77

Biological target: AgBbc1
Test: as above
Outline: as §1

Binder	SPOT peptide array binding signal intensity
TIRRRAPLSLLESHT	20

Biological target: AgBem1-D1
Test: as above
Outline: as §1

Binder	SPOT peptide array binding signal intensity
TIRRRAPLSLLESHT	46.5

Biological target: AgBzz1-D1
Test: as above
Outline: as §1

Binder	SPOT peptide array binding signal intensity
TIRRRAPLSLLESHT	46

Biological target: AgBzz1-D2
Test: as above
Outline: as §1

Binder	SPOT peptide array binding signal intensity
TIRRRAPLSLLESHT	39

Biological target: AgCyk3
Test: as above
Outline: as §1

Binder	SPOT peptide array binding signal intensity
TIRRRAPLSLLESHT	1

Biological target: AgFus1
Test: as above
Outline: as §1

Binder	SPOT peptide array binding signal intensity
TIRRRAPLSLLESHT	895

Biological target: AgHof1
Test: as above
Outline: as §1

Binder	SPOT peptide array binding signal intensity
TIRRRAPLSLLESHT	47

Biological target: AgHse1
Test: as above
Outline: as §1

Binder	SPOT peptide array binding signal intensity
TIRRRAPLSLLESHT	730

Biological target: AgLsb1
Test: as above
Outline: as §1

Binder	SPOT peptide array binding signal intensity
TIRRRAPLSLLESHT	3.5

Biological target: AgLsb4
Test: as above
Outline: as §1

Binder	SPOT peptide array binding signal intensity
TIRRRAPLSLLESHT	99.5

Biological target: AgMyo5
Test: as above
Outline: as §1

Binder	SPOT peptide array binding signal intensity
TIRRRAPLSLLESHT	≤ 0

Biological target: AgNbp2
Test: as above
Outline: as §1

Binder	SPOT peptide array binding signal intensity
TIRRRAPLSLLESHT	397

Biological target: AgRvs167
Test: as above
Outline: as §1

Binder	SPOT peptide array binding signal intensity
TIRRRAPLSLLESHT	3

Biological target: AgSho1
Test: as above
Outline: as §1

Binder	SPOT peptide array binding signal intensity
TIRRRAPLSLLESHT	36

Biological target: AgSla1-D1-D2
Test: as above
Outline: as §1

Binder	SPOT peptide array binding signal intensity
TIRRRAPLSLLESHT	32

Biological target: AgSla1-D3
Test: as above
Outline: as §1

Binder	SPOT peptide array binding signal intensity
TIRRRAPLSLLESHT	11.5

Biological target: CaAbp1-D1
Test: as above
Outline: as §1

Binder	SPOT peptide array binding signal intensity
TIRRRAPLSLLESHT	475

Biological target: CaAbp1-D2
Test: as above
Outline: as §1

Binder	SPOT peptide array binding signal intensity
TIRRRAPLSLLESHT	324

Biological target: CaBbc1
Test: as above
Outline: as §1

Binder	SPOT peptide array binding signal intensity
TIRRRAPLSLLESHT	133

Biological target: CaBem1-D1
Test: as above
Outline: as §1

Binder	SPOT peptide array binding signal intensity
TIRRRAPLSLLESHT	21.5

Biological target: CaBzz1-D1
Test: as above
Outline: as §1

Binder	SPOT peptide array binding signal intensity
TIRRRAPLSLLESHT	40

Biological target: CaBzz1-D2
Test: as above
Outline: as §1

Binder	SPOT peptide array binding signal intensity
TIRRRAPLSLLESHT	58.8

Biological target: CaCyk3
Test: as above
Outline: as §1

Binder	SPOT peptide array binding signal intensity
TIRRRAPLSLLESHT	11.5

Biological target: CaFus1
Test: as above
Outline: as §1

Binder	SPOT peptide array binding signal intensity
TIRRRAPLSLLESHT	1540

Biological target: CaHof1
Test: as above
Outline: as §1

Binder	SPOT peptide array binding signal intensity
TIRRRAPLSLLESHT	0.5

Biological target: CaHse1
Test: as above
Outline: as §1

Binder	SPOT peptide array binding signal intensity
TIRRRAPLSLLESHT	47.5

Biological target: CaLsb1
Test: as above
Outline: as §1

Binder	SPOT peptide array binding signal intensity
TIRRRAPLSLLESHT	0.5

Biological target: CaLsb4
Test: as above
Outline: as §1

Binder	SPOT peptide array binding signal intensity
TIRRRAPLSLLESHT	130

Biological target: CaMyo5
Test: as above
Outline: as §1

Binder	SPOT peptide array binding signal intensity
TIRRRAPLSLLESHT	≤ 0

Biological target: CaNbp2
Test: as above
Outline: as §1

Binder	SPOT peptide array binding signal intensity
TIRRRAPLSLLESHT	3410

Biological target: CaRvs167
Test: as above
Outline: as §1

Binder	SPOT peptide array binding signal intensity
TIRRRAPLSLLESHT	19.3

Biological target: CaRvs167-3
Test: as above
Outline: as §1

Binder	SPOT peptide array binding signal intensity
TIRRRAPLSLLESHT	28.2

Biological target: CaSho1
Test: as above
Outline: as §1

Binder	SPOT peptide array binding signal intensity
TIRRRAPLSLLESHT	608

Biological target: CaSla1-D1-D2
Test: as above
Outline: as §1

Binder	SPOT peptide array binding signal intensity
TIRRRAPLSLLESHT	133

Biological target: CaSla1-D3
Test: as above
Outline: as §1

Binder	SPOT peptide array binding signal intensity
TIRRRAPLSLLESHT	≤ 0

Biological target: ScAbp1
Test: as above
Outline: as §1

Binder	SPOT peptide array binding signal intensity
TIRRRAPLSLLESHT	97

Biological target: ScBbc1
Test: as above
Outline: as §1

Binder	SPOT peptide array binding signal intensity
TIRRRAPLSLLESHT	16.5

Biological target: ScBem1-D1
Test: as above
Outline: as §1

Binder	SPOT peptide array binding signal intensity
TIRRRAPLSLLESHT	22.5

Biological target: ScBzz1-D1
Test: as above
Outline: as §1

Binder	SPOT peptide array binding signal intensity
TIRRRAPLSLLESHT	11.5

Biological target: ScBzz1-D2
Test: as above
Outline: as §1

Binder	SPOT peptide array binding signal intensity
TIRRRAPLSLLESHT	29.5

Biological target: ScCyk3
Test: as above
Outline: as §1

Binder	SPOT peptide array binding signal intensity
TIRRRAPLSLLESHT	57.5

Biological target: ScFus1
Test: as above
Outline: as §1

Binder	SPOT peptide array binding signal intensity
TIRRRAPLSLLESHT	731

Biological target: ScHof1
Test: as above
Outline: as §1

Binder	SPOT peptide array binding signal intensity
TIRRRAPLSLLESHT	3.5

Biological target: ScHse1
Test: as above
Outline: as §1

Binder	SPOT peptide array binding signal intensity
TIRRRAPLSLLESHT	2020

Biological target: ScLsb1
Test: as above
Outline: as §1

Binder	SPOT peptide array binding signal intensity
TIRRRAPLSLLESHT	2

Biological target: ScLsb2
Test: as above
Outline: as §1

Binder	SPOT peptide array binding signal intensity
TIRRRAPLSLLESHT	≤ 0

Biological target: ScLsb3
Test: as above
Outline: as §1

Binder	SPOT peptide array binding signal intensity
TIRRRAPLSLLESHT	272

Biological target: ScLsb4
Test: as above
Outline: as §1

Binder	SPOT peptide array binding signal intensity
TIRRRAPLSLLESHT	8

Biological target: ScMyo3
Test: as above
Outline: as §1

Binder	SPOT peptide array binding signal intensity
TIRRRAPLSLLESHT	≤ 0

Biological target: ScMyo5
Test: as above
Outline: as §1

Binder	SPOT peptide array binding signal intensity
TIRRRAPLSLLESHT	1

Biological target: ScNbp2
Test: as above
Outline: as §1

Binder	SPOT peptide array binding signal intensity
TIRRRAPLSLLESHT	1320

Biological target: ScPex13
Test: as above
Outline: as §1

Binder	SPOT peptide array binding signal intensity
TIRRRAPLSLLESHT	1

Biological target: ScRvs167
Test: as above
Outline: as §1

Binder	SPOT peptide array binding signal intensity
TIRRRAPLSLLESHT	48.5

Biological target: ScSho1
Test: as above
Outline: as §1

Binder	SPOT peptide array binding signal intensity
TIRRRAPLSLLESHT	1070

Biological target: ScSla1-D1-D2
Test: as above
Outline: as §1

Binder	SPOT peptide array binding signal intensity
TIRRRAPLSLLESHT	337

Biological target: ScSla1-D3
Test: as above
Outline: as §1

Binder	SPOT peptide array binding signal intensity
TIRRRAPLSLLESHT	0.5

Biological target: SpAbp1-D1
Test: as above
Outline: as §1

Binder	SPOT peptide array binding signal intensity
TIRRRAPLSLLESHT	508

Biological target: SpBbc1
Test: as above
Outline: as §1

Binder	SPOT peptide array binding signal intensity
TIRRRAPLSLLESHT	1

Biological target: SpBzz1-D1
Test: as above
Outline: as §1

Binder	SPOT peptide array binding signal intensity
TIRRRAPLSLLESHT	106

Biological target: SpBzz1-D2
Test: as above
Outline: as §1

Binder	SPOT peptide array binding signal intensity
TIRRRAPLSLLESHT	≤ 0
APPPPPRRATPEKKP	1.25

Biological target: SpCyk3
Test: as above
Outline: as §1

Binder	SPOT peptide array binding signal intensity
TIRRRAPLSLLESHT	2
APPPPPRRATPEKKP	3

Biological target: SpHof1
Test: as above
Outline: as §1

Binder	SPOT peptide array binding signal intensity
TIRRRAPLSLLESHT	148
APPPPPRRATPEKKP	15.8

Biological target: SpHof1-2
Test: as above
Outline: as §1

Binder	SPOT peptide array binding signal intensity
TIRRRAPLSLLESHT	3.5
APPPPPRRATPEKKP	17

Biological target: SpHof1-3
Test: as above
Outline: as §1

Binder	SPOT peptide array binding signal intensity
TIRRRAPLSLLESHT	504
APPPPPRRATPEKKP	270

Biological target: SpHse1
Test: as above
Outline: as §1

Binder	SPOT peptide array binding signal intensity
TIRRRAPLSLLESHT	598
APPPPPRRATPEKKP	42.5

Biological target: SpLsb1
Test: as above
Outline: as §1

Binder	SPOT peptide array binding signal intensity
TIRRRAPLSLLESHT	3
APPPPPRRATPEKKP	10.2

Biological target: SpLsb4
Test: as above
Outline: as §1

Binder	SPOT peptide array binding signal intensity
TIRRRAPLSLLESHT	135
APPPPPRRATPEKKP	1240

Biological target: SpMyo1
Test: as above
Outline: as §1

Binder	SPOT peptide array binding signal intensity
TIRRRAPLSLLESHT	≤ 0
APPPPPRRATPEKKP	998

Biological target: SpNbp2
Test: as above
Outline: as §1

Binder	SPOT peptide array binding signal intensity
TIRRRAPLSLLESHT	350
APPPPPRRATPEKKP	≤ 0

Biological target: SpPex13
Test: as above
Outline: as §1

Binder	SPOT peptide array binding signal intensity
TIRRRAPLSLLESHT	7
APPPPPRRATPEKKP	1

Biological target: SpRvs167
Test: as above
Outline: as §1

Binder	SPOT peptide array binding signal intensity
TIRRRAPLSLLESHT	6.33
APPPPPRRATPEKKP	999

Biological target: SpSla1-D1-D2
Test: as above
Outline: as §1

Binder	SPOT peptide array binding signal intensity
TIRRRAPLSLLESHT	5
APPPPPRRATPEKKP	112

Biological target: SpSla1-D3
Test: as above
Outline: as §1

Binder	SPOT peptide array binding signal intensity
TIRRRAPLSLLESHT	4.5
APPPPPRRATPEKKP	3
